Pf Dd2 inh – inhibitors of Plasmodium falciparum Dd2 growth; activity change, % at 10 µM; actives 2.3% (n = 94,000); P. falciparum Dd2 growth, SYBR Green, 72 h; hits give low values; in the data active = activity change below about -80%; inconclusive = no clear call, values can overlap the other calls
T cruzi growth-1 – blocks T. cruzi growth in NIH3T3 culture; inhibition, % at 8.34 µM; AID 624255; T. cruzi beta-gal in NIH3T3, GalScreen luminescence, 90 h; actives 5.9% (n = 77,000);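 active = mean inhibition above about 93%, with at least 55% of replicates each passing it, limit read from the data, passing the limit was not always enough; inconclusive = only one of those two conditions holds; inactive = neither condition holds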
C diff growth – blocks growth of Clostridium difficile | actives 0.25% (n = 86,000) | growth activity, negative = inhibition, % at 16 µg/mL (by protocol) | Clostridium difficile clinical isolate growth, OD600, 24 h; hits give low values | AID 1259249;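 active = mean growth activity at or below -80% and every replicate also at or below -80%; inconclusive = mean at or below -80% but some replicate above -80%; inactive = mean growth activity above -80%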;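 also: 0% = DMSO wells and -100% = levofloxacin 16 µg/mL wells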
T cruzi growth-2 – Trypanosoma cruzi proliferation inhibition; shares compounds with T cruzi growth-1; T. cruzi beta-gal in NIH3T3, GalScreen luminescence, 90 h; inhibition, % at 8.35 µM; actives 72% (n = 5,600); AID 651739;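 active = mean replicate inhibition above about 95% and at least 55% of replicates individually reaching it, limit read from the data; inconclusive = only one of the two criteria is met; inactive = neither criterion is met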
T cruzi growth-3 – blocks T. cruzi growth in NIH3T3 host cells; shares compounds with T cruzi growth-1; T. cruzi beta-gal in NIH3T3, GalScreen luminescence, 90 h; inhibition, % at 2.09 µM; actives 21% (n = 5,600); AID 651740;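 active = mean inhibition above about 95%, with at least 55% of replicates also reaching it, limit read from the data; inconclusive = meets just one of the two conditions; inactive = meets neither condition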;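 also: plate controls were neutral control median for no effect and positive control median for full effect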
NIH3T3 tox – kills mouse NIH/3T3 fibroblasts; NIH/3T3 viability, CellTiter-Glo ATP luminescence, 90 h; cytotoxicity (signal decrease), % at 8.35 µM; actives 14% (n = 5,600); AID 651742; shares compounds with T cruzi growth-1;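 active = mean signal decrease across replicates above about 35% based on untreated-well scatter, with enough replicates individually passing, limit read from the data; inconclusive = no rule stated though some were filed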;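 also: 0% = median of neutral control wells and 100% = median of positive control wells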
3T3 cytotox 2 – cytotoxicity in mouse NIH/3T3 fibroblasts; shares compounds with T cruzi growth-1; NIH/3T3 viability, CellTiter-Glo ATP luminescence, 90 h; inhibition, % at 24.9 µM; actives 56% (n = 5,600);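 active = mean loss of cell viability signal at or above a set limit, and enough replicates individually reaching it; inconclusive = meets only the mean limit or only the replicate share; inactive = meets neither condition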;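 also: 0% = median of neutral control wells and 100% = median of positive control wells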
* = called active by the depositor; ? = inconclusive; nt = no result shown. The list is not random: actives were taken first. Their share in the collection is about 6.7%.

SMILES	Pf Dd2 inh	T cruzi growth-1	C diff growth	T cruzi growth-2	T cruzi growth-3	NIH3T3 tox	3T3 cytotox 2
CC(C)CC#Cc1ccc2c(c1)O[C@H](CN(C)Cc1ccncc1)[C@@H](C)CN([C@@H](C)CO)S2(=O)=O	-69	130*	20	94	111*	?	106*
COCC#Cc1ccc2c(c1)O[C@@H](CN(C)Cc1ccc3c(c1)OCO3)[C@H](C)CN([C@@H](C)CO)S2(=O)=O	-46	nt	-2	nt	nt	nt	nt
C[C@H](CO)N1C[C@H](C)[C@@H](CN(C)S(=O)(=O)c2ccccc2)Oc2ncc(C#CC3CCCCC3)cc2C1=O	-55	107*	4	106*	93	21	85*
C/C=C/c1ccc2c(c1)O[C@H](CN(C)Cc1ccncc1)[C@H](C)CN([C@H](C)CO)S2(=O)=O	3	71	-1	nt	nt	nt	nt
CCNC(=O)C[C@@H]1CC[C@@H]2[C@H](COc3ccc(NC(=O)Cc4ccccc4)cc3C(=O)N2C)O1	1	11	2	nt	nt	nt	nt
C[C@@H]1CCCCO[C@@H](CN(C)S(=O)(=O)c2ccc(Cl)cc2)[C@H](C)CN([C@@H](C)CO)C(=O)c2cc(NS(=O)(=O)c3cccs3)ccc2O1	nt	102*	-9	105*	83	21	-2
C[C@H](CO)N1C[C@H](C)[C@H](CN(C)Cc2ccc(Oc3ccccc3)cc2)Oc2ccc(NC(=O)Nc3ccc4c(c3)OCO4)cc2C1=O	-3	110*	18	102*	7	-7	32*
COc1ccccc1CNC(=O)C[C@H]1C[C@@H]2c3cc(NC(=O)CC4CC4)ccc3O[C@@H]2[C@H](CO)O1	0	-20	1	nt	nt	nt	nt
COc1ccccc1NC(=O)N(C)C[C@@H]1OCc2ccccc2-c2c(n(C)c3ccccc23)C(=O)N([C@H](C)CO)C[C@H]1C	-39	76	nt	nt	nt	nt	nt
CN(C)CC(=O)N1C[C@@H]2N[C@H](C1)C2c1ccc(-c2ccncc2)cc1 (stereo not given in full)	-76	nt	-2	nt	nt	nt	nt
CCNC(=O)C[C@@H]1CC[C@H]2[C@H](COc3ccc(NC(=O)Nc4cccc(C)c4)cc3C(=O)N2C)O1	-1	13	4	nt	nt	nt	nt
COc1cccc(S(=O)(=O)Nc2ccc3c(c2)[C@H]2C[C@@H](CC(=O)N[C@@H](C)c4ccccc4)O[C@@H](CO)[C@H]2O3)c1	-7	nt	-12	nt	nt	nt	nt
C[C@@H]1CN([C@H](C)CO)C(=O)c2cc(C#Cc3ccccc3)cnc2O[C@@H]1CN(C)S(=O)(=O)c1ccccc1F	-67	71	0	nt	nt	nt	nt
CC(C)CC#Cc1ccc2c(c1)O[C@H](CN(C)CC1CC1)[C@H](C)CN([C@@H](C)CO)S2(=O)=O	-47	?	13	100*	90	40*	107*
CCN1[C@@H]2c3ccc(C4=CCCC4)c(=O)n3C[C@@H]2[C@@H](CO)[C@@H]1C(=O)NC1Cc2ccccc2C1	-1	23	6	nt	nt	nt	nt
CCCNC(=O)[C@H]1[C@H](CO)[C@H]2Cn3c(cccc3=O)[C@@H]1N2C(=O)Nc1cc(F)ccc1F	10	101*	-5	?	4	21	9
CO[C@@H](CN(C)S(=O)(=O)c1cccc(Cl)c1)[C@@H](C)CN([C@H](C)CO)S(=O)(=O)c1ccc(Cl)cc1	-21	76	nt	nt	nt	nt	nt
C[C@@H]1CN([C@@H](C)CO)C(=O)c2cccc(NC(=O)Nc3ccc4c(c3)OCO4)c2O[C@H]1CN(C)Cc1ccc(C(=O)Nc2ccccc2N)cc1	-85*	115*	nt	110*	?	16	30*
COc1ccc2c3c(n(C)c2c1)[C@H](CO)N(CC1CCCC1)CC31CN(C(C)=O)C1	-21	nt	2	nt	nt	nt	nt
O=C(C[C@@H]1CC[C@H](NC(=O)C2CC2)[C@@H](CO)O1)Nc1nccs1	42	nt	0	nt	nt	nt	nt
CCS(=O)(=O)Nc1ccc2c(c1)C(=O)N(C)[C@@H]1CC[C@@H](CC(=O)N[C@@H]3CCN(Cc4ccccc4)C3)O[C@@H]1CO2	nt	27	nt	nt	nt	nt	nt
C[C@H](CO)N1C[C@H](C)[C@H](CN(C)C(=O)c2ccccc2)Oc2cc(C3=CCCCC3)ccc2S1(=O)=O	-37	103*	4	101*	69	30	64*
Cc1ccc(S(=O)(=O)N(C)C[C@H]2Oc3ccc(NC(=O)Nc4ccccc4)cc3C(=O)N([C@H](C)CO)C[C@H]2C)cc1	0	nt	2	nt	nt	nt	nt
COc1ccc2c3c([nH]c2c1)[C@@H](CO)N(C(=O)c1cccc(F)c1)CC31CCN(C(=O)CC2CC2)CC1	-45	nt	6	nt	nt	nt	nt
O=C(c1cccc(F)c1)N1CC[C@@H]2[C@H](CO)Nc3ccc(C#Cc4cccc(F)c4)cc3[C@@H]21	-37	93	60	nt	nt	nt	nt
SMILES	Pf Dd2 inh	T cruzi growth-1	C diff growth	T cruzi growth-2	T cruzi growth-3	NIH3T3 tox	3T3 cytotox 2
Cc1ccc(S(=O)(=O)N(C)C[C@H]2OCCCC[C@H](C)Oc3ccc(NC(=O)Nc4ccc(C(F)(F)F)cc4)cc3C(=O)N([C@@H](C)CO)C[C@@H]2C)cc1	-73	nt	4	nt	nt	nt	nt
COc1ccc2c3c([nH]c2c1)[C@H](CO)N(Cc1ccc(Cl)cc1)CC31CCN(C(=O)CN(C)C)CC1	?	nt	9	nt	nt	nt	nt
O=C(Nc1cccc(F)c1)N1CCCCN2[C@H](CO)[C@@H](c3ccc(C#CC4CC4)cc3)[C@H]2C1	-36	112*	43	107*	80	26	104*
O=C(c1cccc(F)c1)N1CC[C@@H]2[C@H]1c1cc(C#Cc3cccc(F)c3)ccc1N[C@@H]2CO	-58	103*	60	104*	68	-7	106*
COc1ccc(S(=O)(=O)N[C@H]2CC[C@@H](CCn3cc(-c4ccccc4F)nn3)O[C@@H]2CO)cc1	-43	-9	-3	nt	nt	nt	nt
C[C@@H]1CCCCO[C@@H](CN(C)CC2CCCCC2)[C@H](C)CN([C@@H](C)CO)C(=O)c2cc(NC(=O)CCC(F)(F)F)ccc2O1	-11	?	18	?	20	9	18
C[C@@H]1CCCCO[C@@H](CN(C)S(=O)(=O)c2ccc(F)cc2)[C@H](C)CN([C@@H](C)CO)C(=O)c2cc(NC(=O)Nc3cccc4ccccc34)ccc2O1	-42	88	-4	nt	nt	nt	nt
COc1cccc(CNC(=O)[C@@H]2[C@@H](CO)[C@@H]3Cn4c(cccc4=O)[C@H]2N3C(=O)C2CCCC2)c1	51	nt	-3	nt	nt	nt	nt
C[C@H](CO)N1C[C@H](C)[C@H](CN(C)Cc2ccc(Cl)c(Cl)c2)Oc2ccc(N(C)C)cc2CC1=O	-13	?	31	71	12	-4	-1
C[C@@H]1CN([C@@H](C)CO)C(=O)c2cc(NC(=O)Nc3ccc(C(F)(F)F)cc3)ccc2O[C@@H](C)CCCCO[C@H]1CN(C)S(=O)(=O)c1ccc(Cl)cc1	-52	103*	5	110*	109*	-15	15

Compound activity deposited in PubChem by Broad Institute.
